# Only some compounds are listed: those with a hit (about 2.2% of all), similar ones and a draw of the others.
# MEX-5 binding: C. elegans MEX-5 TCR-2 RNA binding activity | MEX-5/FITC-TCR2 RNA binding, fluorescence polarization; active compounds read low | activity score (negative = inhibition of binding), % at 10 µM | hit rate 0.38% among 300,000;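 active means inhibition past about -25% in most replicates, and total fluorescence under double the plate's negative control median, limit read from the data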;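 further: 0% = DMSO and -100% = 5 µM competing unlabeled TCR2 RNA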
# Target sequence (Q9XUB2 whole entry, looked up): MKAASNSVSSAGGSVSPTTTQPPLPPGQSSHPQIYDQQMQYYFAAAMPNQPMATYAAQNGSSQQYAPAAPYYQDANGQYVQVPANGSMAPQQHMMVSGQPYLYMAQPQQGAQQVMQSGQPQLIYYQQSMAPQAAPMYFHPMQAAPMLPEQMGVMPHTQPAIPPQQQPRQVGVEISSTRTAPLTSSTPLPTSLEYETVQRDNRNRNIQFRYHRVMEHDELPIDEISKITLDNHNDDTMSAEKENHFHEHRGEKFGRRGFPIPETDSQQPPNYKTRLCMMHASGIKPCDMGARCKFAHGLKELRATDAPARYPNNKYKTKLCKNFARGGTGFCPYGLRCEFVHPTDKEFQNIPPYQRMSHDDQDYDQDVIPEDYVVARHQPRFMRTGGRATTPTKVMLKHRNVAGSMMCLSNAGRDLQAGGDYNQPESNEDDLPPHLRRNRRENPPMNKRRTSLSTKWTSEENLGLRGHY
# HTR2A ag: mouse HTR2A agonism via beta-arrestin recruitment; CHO-K1 mHTR2A beta-arrestin complementation, luminescence; percent of 30 µM serotonin response; activation, % at 7.6 µM; hit rate 0.66% among 360,000;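 active means activation above a run cutoff, the mean activation of all tested compounds plus 3 SD, cut at about 14% in these data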;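 further: 0% = plate median of compound wells and 100% = 30 µM serotonin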
# JMJD2C inh: inhibitors of human GASC-1 (JMJD2C) demethylase. hit rate 0.069% among 330,000. AID 2099. Q9H3R0. inhibition, % at 2.35 µM. GST-JMJD2C(1-420) H3K9me3 demethylation, DELFIA europium;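 active means more than half of a compound's replicate wells show inhibition beyond 50%, single wells judged on their own value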;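 further: signal counts dimethyl H3K9 product captured on neutravidin plate; 0% = median of DMSO wells and 100% = 0.3 times that DMSO median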
# VLA-4 inh: inhibition in a human VLA-4 binding assay; P13612; inhibition, % (about 7 µM as worked out from the volumes in the protocol); hit rate 0.2% among 330,000; AID 2557; VLA-4 expressing cells, ligand binding flow cytometry; in the data active means inhibition above about 50%
# Granule exo inh: lytic granule exocytosis inhibition; TALL-104 LAMP-1 surface exposure, flow cytometry; cells stimulated with thapsigargin and PMA; inhibition, % at 10 µM; hit rate 0.66% among 360,000; AID 651702;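 active means inhibition above about 55%, limit read from the data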
# V-ATPase pHluor: yeast V-ATPase proton transport regulation by pHLuorin; S. cerevisiae, pHLuorin cytosolic pH fluorescence; response, % at 10 µM; hit rate 0.37% among 350,000; in the data active means response mostly above about 7.3%, no sharp cut-off; inactive means mostly below about 5.4%; further: actives read high
# VATPase regulator: regulators of yeast V-ATPase proton transport. response, % at 10 µM. hit rate 2% among 980. shares compounds with V-ATPase pHluor. S. cerevisiae pHLuorin cytosolic pH; in the data active means response above about 24%;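 further: plate controls were vehicle wells for no effect and positive control wells for full effect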
# * = called active by the depositor; · = no result shown.
SMILES,MEX-5 binding,HTR2A ag,JMJD2C inh,VLA-4 inh,Granule exo inh,V-ATPase pHluor,VATPase regulator
COc1ccc(C(NC(=O)c2cc(OC)ccc2OC)c2ccccc2)cc1 (stereo not given),2,-5,4,-3,-8,-2,·
Cc1cccc2sc(N(CCCN(C)C)C(=O)c3ccc(Cl)s3)nc12,1,11,7,33,-5,11*,0
CCOC(=O)N1CCC(NC(=O)C2CCN(Cc3nc(-c4ccc(CC)cc4)oc3C)CC2)CC1,·,-4,·,·,2,0,·
N#C/C(=C\c1ccco1)C(=O)Nc1ccc(S(N)(=O)=O)cc1,-2,5,4,8,-3,8.6*,-7
Cc1ccc(O)c(O)c1,-7,·,2,16,·,·,·
CC(C)C(=O)N1CCN(c2ccccc2NC(=O)c2cccc3ccccc23)CC1,0,2,-2,28,6,-4,·
C#CCNC(=O)C[C@@H]1C[C@@]2(C(=O)OC)CCCCC=C2N(CCc2ccc(OC)c(OC)c2)C1=O,·,2,·,·,6,·,·
COc1ccc(NC(=O)C2(C)Cc3c(-c4ccccc4)ccnc3O2)cc1OC (stereo not given),·,-2,·,·,0,·,·
O=C1CCCc2ccccc2N1Cc1cccc(F)c1,-2,0,-7,-9,-2,-2,·
CN(C)Cc1cc(C(C)(C)C)cc(C(C)(C)C)c1O,2,4,-8,10,9,-1,·
CCNC(=O)CSc1nc(-c2ccc(F)cc2)cs1,2,2,3,17,-2,8.1*,1
Cc1ccc(S(=O)(=O)NCC(=O)NNC(=O)c2ccccc2Cl)cc1C,·,-4,-8,3,-4,0,·
CCc1ncc(/C=C2\C(=O)Nc3ccccc32)[nH]1,-6,0,2,-7,-3,1,·
CCn1cc(C(=O)NCc2ccco2)c(=O)c2ccc(C)nc21,0,4,-1,1,-6,6.7*,2
Cc1ccc(-c2cc(C(=O)N/N=C/c3c(C)nn(C)c3C)c3ccccc3n2)cc1C,0,-4,-3,1,0,12*,-6
O=[N+]([O-])c1cc(Br)c2nsnc2c1N1CCOCC1,-2,2,6,10,9,0,·
Nc1ccccc1NC1=CC(=O)CC(c2ccco2)C1 (stereo not given),-1,-5,-36,13,2,11*,1
N#CC(=C1CCCC1)c1nc(-c2ccccc2)cs1,3,-2,38,8,-1,9.7*,-4
CN(C(=O)COC(=O)c1ccc(Cl)cc1N)C1CCS(=O)(=O)C1 (stereo not given),-3,4,9,4,2,11*,-1
O=C1NC(=O)N2CCSC2(Cc2ccccc2)N1 (stereo not given),·,1,·,·,4,0,·
CCOc1cc(/C=N/NC(=O)c2cccc(S(=O)(=O)N3CCCC3)c2)ccc1OCC(=O)N(C)C,2,-8,-7,16,-1,19*,-3
N#CCCN(C(=S)NC(=O)c1ccco1)c1ccccc1F,2,2,4,3,-4,2,·
O=C(Cn1c(CCCO)nc2ccccc21)Nc1ccccc1-c1ccccc1,-1,-2,4,7,7,2,·
COc1cc(-c2c(C(=O)c3ccccc3)[nH]c(N)c2C(N)=O)ccc1F,·,9,·,·,-5,·,·
COC1=CC(=O)c2ccccc2C1=O,·,3,·,11,13,-1,·
SMILES,MEX-5 binding,HTR2A ag,JMJD2C inh,VLA-4 inh,Granule exo inh,V-ATPase pHluor,VATPase regulator
CCn1c(SCc2ccccc2)nc2c1c(=O)[nH]c(=O)n2C,1,3,-11,5,4,2,·
Cc1cc(Cc2ccc([N+](=O)[O-])cc2)c(C)cn1,1,4,3,-3,-4,-3,·
COc1ccccc1N1CC(C(=O)Nc2ccccc2N2CCCC2)CC1=O (stereo not given),2,-3,0,-1,0,7.6*,1
CCC/C(=N\NC(=O)c1ccco1)c1ccc(Cl)s1,2,2,7,5,0,0,·
CCOC(=O)CCC(=O)Nc1ccccc1C(N)=O,3,-5,-9,-10,2,7.7*,-8
Cc1cc(C2C(=O)NC(=O)C2=O)c(C)cc1Br (stereo not given),·,1,·,·,16,-1,·
COc1ccc(-c2cccc(-c3cc(=O)oc4cc(OC)c(OC)c(OC)c34)c2)cc1,·,-4,·,·,-4,8.2*,-35
Cc1ccc(S(=O)(=O)N(Cc2cccc(F)c2)C(=O)N2CCN(C)CC2)cc1,-1,12,3,8,0,-1,·
CCC(C)N1CCC2(CC1)N=c1c(c3c4c5c(C)c(O)c3c(O)c1=NC(=O)C(C)=CC=C[C@H](C)[C@H](O)[C@@H](C)[C@@H](O)[C@@H](C)[C@H](OC(C)=O)[C@H](C)[C@@H](OC)C=CO[C@@](C)(O5)C4=O)N2 (stereo not given in full),·,-4,·,28,3,11,·
CCOc1ccc(S(=O)(=O)N2CCCCC2)cc1NC(=O)Cc1cccs1,1,-5,6,-12,-6,0,·
Cc1ccc(Nc2nc(C(=O)N3CCC(C(=O)NCCN4CCOCC4)CC3)cs2)cc1,-1,0,-6,15,-1,-6,·
Cc1ccc(-c2csc(C(C#N)=C3CCCC3)n2)cc1,-10,3,9,3,-4,-4,·
Cc1ccc(S(=O)(=O)Nc2ccc(N3CCOCC3)cc2)cc1C,1,-3,5,2,-2,-5,·
Cc1cccc(NC(=O)c2cccc(NC(=O)c3ccco3)c2)c1C,2,10,2,-3,-3,3,·
COc1ccc(NC(=O)COC(=O)c2ccc(S(=O)(=O)N(C)c3ccccc3OC)cc2)cc1OC,0,1,-8,9,5,8,0
CN(C(=O)c1ccc(NC(=O)Cc2ccc(NC(=O)C3CCCN(C(=O)C4CCCC4)C3)cc2)cc1)C1CC1 (stereo not given),·,-2,9,0,-5,20*,-6
C[C@@H]1CN([C@@H](C)CO)C(=O)c2cc(NC(=O)C3CCCCC3)ccc2O[C@@H](C)CCCCO[C@@H]1CN(C)C(=O)CCCN(C)C,·,2,·,·,-4,2,·
CCCCN(C=O)c1c(CC)nc2c(OCC(=O)C(C)(C)C)cccn12,·,10,·,·,-6,·,·
CCCCCCSc1nsc(NC(C)=O)n1,2,-1,3,-1,14,11*,4
COc1cc(-c2cc(=O)c3ccccc3o2)ccc1O,-2,5,0,-12,-5,7.7*,7
O=C(c1ccc2ccccc2c1)c1cccc(F)c1C(=O)O,·,-1,·,·,0,2,·
COc1ccc(-c2cc(C(=O)NCCCn3ccnc3)no2)cc1OC,-7,3,2,8,0,12*,-1

# Screening data deposited in PubChem BioAssay by several laboratories.
